Data taken from the antibiotic and cytotoxicity screens of Wong et al. (2023).
The campaign covered roughly 39,000 compounds. About 1,500 (3.8%) were called active. The list comes from a sample in which actives are over-represented; it also holds similar structures and randomly drawn compounds.

system: HSkMC (human skeletal muscle cells); assay: cytotoxicity call (relative viability < 0.9); settings: 10 µM

| SMILES | cytotoxicity call |
| --- | --- |
| C[C@H](CO)N1C[C@H](C)[C@@H](CN(C)Cc2ccc(Cl)c(Cl)c2)OCCCC[C@H](C)Oc2ccc(NS(=O)(=O)c3ccc(Cl)cc3)cc2C1=O | inactive |
| Cn1nnc(NCc2ccccc2)n1 | inactive |
| O=C(O)/C=C\C(=O)Nc1cccc(C(=O)O)c1 | inactive |
| CO[C@@H](CN(C)S(=O)(=O)c1cccc(Cl)c1)[C@@H](C)CN([C@H](C)CO)S(=O)(=O)c1ccc(Cl)cc1 | inactive |
| C[C@@H]1CN([C@H](C)CO)S(=O)(=O)c2ccc(-c3ccc(C(=O)N(C)C)cc3)cc2O[C@@H]1CN(C)C(=O)C1CC1 | inactive |
| COCC#Cc1ccc2c(c1)O[C@@H](CN(C)C(=O)CN(C)C)[C@H](C)CN([C@@H](C)CO)S2(=O)=O | inactive |
| O=c1[nH]c(=O)n([C@H]2C[C@H](O)[C@@H](CO)O2)cc1C(F)(F)F | inactive |
| O=[N+]([O-])c1ccc(Oc2ccc(-c3ccccc3)cc2)cc1 | inactive |
| C[C@@H]1CN([C@@H](C)CO)C(=O)c2cccc(NC(=O)Nc3ccc(F)cc3)c2O[C@@H]1CN(C)Cc1ccc(Cl)c(Cl)c1 | active |
| C[C@H]1CN([C@@H](C)CO)C(=O)Cc2cc(NS(=O)(=O)c3ccc(Cl)cc3)ccc2O[C@H]1CN(C)Cc1ccc(-c2ccccc2)cc1 | active |
| C[C@@H]1CN([C@H](C)CO)C(=O)c2cc(NC(=O)CCN3CCOCC3)ccc2O[C@H]1CN(C)Cc1ccncc1 | inactive |
| CC(C)(C)NCCCCOc1ccc(Cl)cc1C(C)(C)C | inactive |
| c1ccc(Nc2ncnc3cc(-c4ccccc4)sc23)cc1 | inactive |
| C[C@H](CO)N1C[C@H](C)[C@@H](CN(C)C(=O)Nc2ccc3c(c2)OCO3)OCCCC[C@H](C)Oc2ccc(NC(=O)C3CCCCC3)cc2C1=O | inactive |
| CCCCC(=O)OC1CCC2C3CCc4cc(O)ccc4C3CCC12C (configuration not stated) | inactive |
| C[C@H]1[C@H]([Si](C)(C)F)[C@@H](CC(=O)N2Cc3ccccc3C[C@H]2CO)O[C@]12C(=O)N(c1ccccc1)c1ccccc12 | inactive |
| C[C@@H]1CN([C@@H](C)CO)C(=O)c2c(c3ccccc3n2C)-c2ccccc2CO[C@H]1CN(C)C(=O)Nc1cccc(Cl)c1Cl | inactive |
| COc1ccc(NC(=O)Nc2ccc3c(c2)C(=O)N([C@H](C)CO)C[C@@H](C)[C@@H](CN(C)CC2CCCCC2)OCCCC[C@@H](C)O3)cc1 | active |
| CCC(=O)N[C@H]1C=C[C@H](CC(=O)OC)O[C@@H]1CO | inactive |
| C[C@@H]1CN([C@@H](C)CO)C(=O)c2cccc(NC(=O)Nc3ccc4c(c3)OCO4)c2O[C@@H]1CN(C)Cc1ccc(Oc2ccccc2)cc1 | inactive |
| CO[C@@H]1CN(C)C(=O)c2ccc(NS(C)(=O)=O)cc2OC[C@H](C)N(C(=O)CN(C)C)C[C@@H]1C | inactive |

| SMILES | cytotoxicity call |
| --- | --- |
| COc1ccc(S(=O)(=O)N(C)C[C@@H]2Oc3ccc(NS(C)(=O)=O)cc3CC(=O)N([C@@H](C)CO)C[C@H]2C)cc1 | inactive |
| C[C@@H]1CCCCO[C@@H](CN(C)Cc2ccccc2)[C@H](C)CN([C@H](C)CO)C(=O)c2cc(NC(=O)Nc3cccc4ccccc34)ccc2O1 | inactive |
| C[C@@H]1CN([C@H](C)CO)C(=O)Cc2cc(NS(=O)(=O)c3ccc(Cl)cc3)ccc2O[C@@H]1CN(C)Cc1ccc(Oc2ccccc2)cc1 | active |
| CC(C)Oc1cccc(-n2c(CCc3c[nH]c4ccc(Br)cc34)nc3ccccc3c2=O)c1 | active |
| O=C(O[C@H]1[C@H](O)[C@@H](CO)O[C@H](c2c(O)cc(O)c(C(=O)c3ccc(O)cc3)c2O)[C@H]1OC(=O)c1cc(O)c(O)c(O)c1)c1cc(O)c(O)c(O)c1 | inactive |
| C[C@H]1CN([C@@H](C)CO)C(=O)c2cccc(NC(=O)Nc3ccc(F)cc3)c2O[C@H]1CN(C)Cc1ccc(-c2ccccc2)cc1 | inactive |
| O=C(NO)c1cccnc1 | inactive |
| C[C@@H]1CN([C@@H](C)CO)C(=O)Cc2cc(NS(=O)(=O)c3ccccc3)ccc2O[C@@H]1CN(C)Cc1ccc(-c2ccccc2)cc1 | active |
| CN(C)C(=O)c1ccc(-c2cccc(-c3nc(C(=O)NCc4ccccc4)cc4c3[C@@H](CCO)N([S@@](=O)C(C)(C)C)C4)c2)cc1 | active |
| Cc1noc(C)c1NC(=O)Nc1ccc2c(c1)C(=O)N([C@H](C)CO)C[C@@H](C)[C@H](CN(C)C(=O)Nc1cccc3ccccc13)OCCCC[C@@H](C)O2 | inactive |
| Nc1ncn([C@@H]2C[C@H](O)[C@@H](CO)O2)c(=O)n1 | inactive |
| COc1ccc(S(=O)(=O)N(C)C[C@H]2Oc3ccc(NC(=O)CCCN(C)C)cc3CC(=O)N([C@@H](C)CO)C[C@@H]2C)cc1 | inactive |
| CCc1c(O)cc(O)c(C(=O)c2ccc(OCCN3CCOCC3)c(OC)c2)c1CC(=O)N(CCOC)CCOC | active |
| COC(=O)c1ccc(O)cc1 | inactive |
| C[C@@H]1CCCCO[C@@H](CN(C)CC2CCCCC2)[C@H](C)CN([C@H](C)CO)C(=O)c2cc(NC(=O)Nc3cccc4ccccc34)ccc2O1 | active |
| C[C@H]1CCCCO[C@@H](CN(C)C(=O)Nc2cccc3ccccc23)[C@@H](C)CN([C@@H](C)CO)C(=O)c2cc(NC(=O)C3CCCCC3)ccc2O1 | inactive |
| Cc1noc(C)c1S(=O)(=O)Nc1cccc2c1O[C@@H](CN(C)CC1CC1)[C@@H](C)CN([C@@H](C)CO)C2=O | inactive |
| C[C@@H]1CN([C@@H](C)CO)C(=O)c2cc(NC(=O)NC3CCCCC3)ccc2O[C@@H](C)CCCCO[C@@H]1CN(C)Cc1ccccc1 | inactive |
| Cc1cc(C(=O)Nc2cccc3c2O[C@H](CN(C)S(=O)(=O)c2ccc(F)cc2)[C@H](C)CN([C@H](C)CO)C3=O)n(C)n1 | inactive |
| C[C@@H]1CN([C@@H](C)CO)C(=O)c2cc(NC(=O)Cc3cn(C)c4ccccc34)ccc2O[C@@H]1CN(C)C(=O)Nc1ccc(C(F)(F)F)cc1 | active |
| C[C@@H]1CN([C@H](C)CO)C(=O)Cc2cc(NS(=O)(=O)c3ccc(F)cc3)ccc2O[C@H]1CN(C)Cc1ccc(Cl)c(Cl)c1 | inactive |

| SMILES | cytotoxicity call |
| --- | --- |
| C[C@H]1CN([C@@H](C)CO)C(=O)c2cccc(NC(=O)Nc3cccc4ccccc34)c2O[C@H]1CN(C)C(=O)Nc1cccc2ccccc12 | inactive |
| C[C@H](CO)N1C[C@H](C)[C@H](CN(C)Cc2ccc(C(F)(F)F)cc2)Oc2c(NC(=O)Nc3ccc(C(F)(F)F)cc3)cccc2C1=O | inactive |
| Cc1ccccc1-c1ccc2c(c1)O[C@@H](CN(C)C(=O)Nc1ccc(C(F)(F)F)cc1)[C@H](C)CN([C@H](C)CO)S2(=O)=O | inactive |
| C[C@@H]1CN([C@@H](C)CO)C(=O)c2cccc(NC(=O)c3ccncc3)c2O[C@H]1CN(C)Cc1ccc(C(=O)O)cc1 | inactive |
| C[C@@H]1CN([C@@H](C)CO)C(=O)Cc2cc(NC(=O)Nc3ccc(C(F)(F)F)cc3)ccc2O[C@H]1CN(C)Cc1ccc(C(F)(F)F)cc1 | active |
| C[C@H]1CCCCO[C@H](CN(C)Cc2ccc(C(F)(F)F)cc2)[C@@H](C)CN([C@@H](C)CO)C(=O)c2cc(NC(=O)Cc3ccccc3)ccc2O1 | inactive |
| Cc1noc(C)c1NC(=O)N(C)C[C@H]1Oc2c(NC(=O)NC(C)C)cccc2C(=O)N([C@@H](C)CO)C[C@H]1C | inactive |
| CN1CCC(Nc2nc(Nc3ccc(Oc4ccccc4)cc3)c3c(O)ncc(Br)c3n2)CC1 | active |
| C[C@H](CO)N1C[C@H](C)[C@H](CN(C)CC2CCOCC2)Oc2ncc(C#Cc3cccc(F)c3)cc2C1=O | inactive |
| C[C@@H]1CCCCO[C@@H](CN(C)S(=O)(=O)c2cn(C)cn2)[C@@H](C)CN([C@@H](C)CO)C(=O)c2cc(NC(=O)Nc3ccc(C(F)(F)F)cc3)ccc2O1 | inactive |
| C[C@@H]1CN([C@H](C)CO)C(=O)Cc2cc(NC(=O)Nc3ccc4c(c3)OCO4)ccc2O[C@@H]1CN(C)C(=O)Nc1cccc2ccccc12 | inactive |
| COc1ccc(NC(=O)Nc2ccc3c(c2)CC(=O)N([C@H](C)CO)C[C@H](C)[C@@H](CN(C)Cc2ccc(Cl)c(Cl)c2)O3)cc1 | inactive |
| C[C@@H]1CCCCO[C@H](CN(C)C(=O)Nc2ccc(C(F)(F)F)cc2)[C@H](C)CN([C@H](C)CO)C(=O)c2cc(NS(=O)(=O)c3ccccc3)ccc2O1 | inactive |
| C[C@@H]1CN([C@H](C)CO)C(=O)Cc2cc(NC(=O)Nc3cccc4ccccc34)ccc2O[C@H]1CN(C)Cc1ccc(-c2ccccc2)cc1 | inactive |
| C[C@@H]1CCCCO[C@H](CN(C)Cc2ccc(Cl)c(Cl)c2)[C@@H](C)CN([C@H](C)CO)C(=O)c2cc(NS(=O)(=O)c3ccc(F)cc3)ccc2O1 | inactive |
| CCCCC[C@H]1C[C@H]1C[C@H]1C[C@H]1CCCCCCCC(=O)O | inactive |
| Cc1noc(C)c1S(=O)(=O)Nc1ccc2c(c1)C(=O)N([C@H](C)CO)C[C@@H](C)[C@H](CN(C)S(=O)(=O)c1cccs1)O2 | inactive |
| C[C@@H]1CN([C@@H](C)CO)C(=O)c2cc(NC(=O)Cc3ccccc3)ccc2O[C@@H]1CN(C)Cc1ccc(Oc2ccccc2)cc1 | active |
| C[C@@H]1CN([C@H](C)CO)C(=O)c2cc(NC(=O)Nc3ccc(F)cc3)ccc2O[C@@H](C)CCCCO[C@@H]1CN(C)CC1CCCCC1 | active |
| COc1ccc(C[C@H](N)C(=O)N[C@H]2[C@@H](O)[C@H](n3cnc4c(N(C)C)ncnc43)O[C@@H]2CO)cc1 | active |
